Measurements published in PubChem BioAssay (NCATS).
Inconclusive results are not listed. Calls of active or inactive are those of the source. The call rests on the fitted dose curve; in most records, active means well fitted curve in the direction sought with a large enough effect; inconclusive means small, poorly fitted or top-dose-only effect, or another doubt; inactive means no such curve, though single readings can be large; an effect the other way counts as inactive or inconclusive. Where a SMILES comes first, the peptide text is derived from it.

Tests used:
HACAT = test: qHTS assay to identify novel small-molecules to repurpose for Merkel cell carcinoma treatment (AID 1296009); details: MCC and control cell lines, CellTiter-Glo viability, 72 h; at 44.8 µM (top of the series) unless noted; further: nearly all actives have a fitted effect of over 60% in size
How it was run: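 72 hr, 37 degree celsius; NPC 8-pt / MIPE 11-pt dose response; compound pinned in DMSO; CellTiter-Glo, 10 min RT, luminescence; normalized to no-cell and DMSO controls.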

C33A = test: Primary qHTS to identify gynecologic anti-cancer compounds using libraries of approved drugs and bioactive compounds (AID 1345084); details: Gynecologic cancer cell panel viability, ATPlite luminescence, 48 h; series mostly up to 57.5 µM; further: on the % scale 0 is the no-effect control and ±100 the full control effect; nearly all actives have a fitted effect of over 55% in size
How it was run: (§1)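 In this quantitative HTS, cell killing is estimated from loss of ATP-dependent luciferase light. Cells see five compound concentrations over a 48 h exposure.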

CAOV3 = test: as above; details: Gynecologic cancer cell panel viability, ATPlite luminescence, 48 h; series mostly up to 57.5 µM
How it was run: as §1

CASKI = test: as above; details: Gynecologic cancer cell panel viability, ATPlite luminescence, 48 h; series mostly up to 57.5 µM
How it was run: as §1

Es-2 = test: as above; details: Gynecologic cancer cell panel viability, ATPlite luminescence, 48 h; series mostly up to 57.5 µM
How it was run: as §1

HeLa = test: as above; details: Gynecologic cancer cell panel viability, ATPlite luminescence, 48 h; series mostly up to 57.5 µM
How it was run: as §1

Hek293T = test: as above; details: Gynecologic cancer cell panel viability, ATPlite luminescence, 48 h, control line for the selectivity index; series mostly up to 57.5 µM
How it was run: as §1

JEG-3 = test: as above; details: Gynecologic cancer cell panel viability, ATPlite luminescence, 48 h; series mostly up to 57.5 µM
How it was run: as §1

CC1C2=CC(=O)OC2(O)CC2C1CCC1C(C)(C)CCC(O)C21C (stereo unspecified)
inactive: outcome (HACAT) | Potency (C33A) | Potency (CAOV3) | outcome (CASKI) | Potency (Es-2) | Potency (HeLa) | Potency (Hek293T) | Potency (JEG-3)

CSCC[C@H](NC(=O)[C@H](CO)NC(=O)[C@H](CCC(=O)O)NC(C)=O)C(=O)N[C@H](C=O)CC(=O)O (Ac-ESMD-aldehyde)
inactive: outcome (HACAT) inactive [at 9.27 µM] | activity change, negative = cytotoxicity (C33A) 13.1% [at 11.6 µM] | activity change, negative = cytotoxicity (CAOV3) 15.6% [at 11.6 µM] | activity change, negative = cytotoxicity (CASKI) 18.4% [at 11.6 µM] | activity change, negative = cytotoxicity (Es-2) 5.54% [at 11.6 µM] | activity change, negative = cytotoxicity (HeLa) 13.1% [at 11.6 µM] | activity change, negative = cytotoxicity (Hek293T) 8.08% [at 11.6 µM] | activity change, negative = cytotoxicity (JEG-3) 19.7% [at 11.6 µM]

COc1ccc(-n2c(SCC#N)nc3sc4c(c3c2=O)CCCC4)cc1
inactive: outcome (HACAT) | Potency (C33A) | Potency (CAOV3) | outcome (CASKI) | Potency (Es-2) | Potency (HeLa) | Potency (Hek293T) | Potency (JEG-3)

C/C=C(/C)C(=O)O[C@H]1C[C@]2(C)O[C@@H]2[C@@H](OC(C)=O)[C@@]2(C)CC[C@@](O)(C(C)C)[C@H]12
inactive: outcome (HACAT) | Potency (C33A) | Potency (CAOV3) | outcome (CASKI) | Potency (Es-2) | Potency (HeLa) | Potency (Hek293T) | Potency (JEG-3)

O=C(OCC1OC(Oc2ccc(O)cc2COC(=O)C2(O)C(O)CCC(=O)C2OC(=O)C2C=CCC2)C(OC(=O)C2C=CCC2)C(O)C1O)C1C=CCC1 (stereo unspecified)
inactive: outcome (HACAT) inactive [at 17.4 µM] | Potency (C33A) | Potency (CAOV3) | outcome (CASKI) | Potency (Es-2) | Potency (HeLa) | Potency (Hek293T) | Potency (JEG-3)

COc1cccc2c1c(O)c(C(=O)N(C)c1ccc(C(F)(F)F)cc1)c(=O)n2C
inactive: outcome (HACAT) | Potency (C33A) | Potency (CAOV3) | outcome (CASKI) | Potency (Es-2) | Potency (HeLa) | Potency (Hek293T) | Potency (JEG-3)

C=C1CCC2[C@](C)(CCC[C@]2(C)C(=O)O)[C@H]1CC/C(C)=C/C(=O)OC (stereo partly specified)
inactive: outcome (HACAT) | Potency (C33A) | Potency (CAOV3) | outcome (CASKI) | Potency (Es-2) | Potency (HeLa) | Potency (Hek293T) | Potency (JEG-3)

COc1cc(O[C@@H]2O[C@H](CO[C@H]3OC[C@](O)(CO)[C@H]3O)[C@@H](O)[C@H](O)[C@H]2O)cc(OC)c1O
inactive: outcome (HACAT) inactive [at 17.4 µM] | Potency (C33A) | Potency (CAOV3) | outcome (CASKI) | Potency (Es-2) | Potency (HeLa) | Potency (Hek293T) | Potency (JEG-3)

CCOC(=O)C1=C(N)Oc2ccc(Cl)cc2C1C(C#N)C(=O)OCC (stereo unspecified)
inactive: outcome (HACAT) | Potency (C33A) | Potency (CAOV3) | outcome (CASKI) | Potency (Es-2) | Potency (HeLa) | Potency (Hek293T) | Potency (JEG-3)

CCC(C)C(C(=O)O)N1Cc2c(OCC=C(C)C)c(C)c(OC)c(C(=O)O)c2C1=O (stereo unspecified)
inactive: outcome (HACAT) inactive [at 17.4 µM] | Potency (C33A) | Potency (CAOV3) | outcome (CASKI) | Potency (Es-2) | Potency (HeLa) | Potency (Hek293T) | Potency (JEG-3)

CC(C)c1c(NC(=O)Nc2ccc(Cl)cc2)c(=O)n(-c2ccccc2)n1C
inactive: outcome (HACAT) | Potency (C33A) | Potency (CAOV3) | outcome (CASKI) | Potency (Es-2) | Potency (HeLa) | Potency (Hek293T) | Potency (JEG-3)

N#CC1C(=O)N=C(c2cc(Cl)ccc2O)C=C1c1cc(OCc2ccccc2)cc(OCc2ccccc2)c1 (stereo unspecified)
inactive: outcome (HACAT) | Potency (C33A) | Potency (CAOV3) | outcome (CASKI) | Potency (Es-2) | Potency (HeLa) | Potency (Hek293T) | Potency (JEG-3)

COC(=O)C(CC1CCCC1)c1ccc(S(C)(=O)=O)cc1 (stereo unspecified)
inactive: outcome (HACAT) | Potency (C33A) | Potency (CAOV3) | outcome (CASKI) | Potency (Es-2) | Potency (HeLa) | Potency (Hek293T) | Potency (JEG-3)

COc1ccccc1Oc1c(NS(=O)(=O)c2ccc(C)cn2)nc(-c2ccncc2)nc1OC
inactive: outcome (HACAT) | Potency (C33A) | Potency (CAOV3) | outcome (CASKI) | Potency (Es-2) | Potency (HeLa) | Potency (Hek293T) | Potency (JEG-3)

C[C@H]1CCN2C[C@]34C[C@@]5(C(=O)Nc6c5ccc5c6OC=CC(C)(C)O5)C(C)(C)C3C[C@]12C(=O)N4C (stereo partly specified)
inactive: outcome (HACAT) inactive [at 17.4 µM] | Potency (C33A) | Potency (CAOV3) | outcome (CASKI) | Potency (Es-2) | Potency (HeLa) | Potency (Hek293T) | Potency (JEG-3)

COc1ccc(/C=C/C(=O)N2CCCC2)cc1
inactive: outcome (HACAT) | Potency (C33A) | Potency (CAOV3) | outcome (CASKI) | Potency (Es-2) | Potency (HeLa) | Potency (Hek293T) | Potency (JEG-3)

CC(C)C1C(OC(=O)/C=C/c2ccccc2)CC2(C)OC2CCC2(C)OC2C1O (stereo unspecified)
inactive: outcome (HACAT) | Potency (C33A) | Potency (CAOV3) | outcome (CASKI) | Potency (Es-2) | Potency (HeLa) | Potency (Hek293T) | Potency (JEG-3)
